GLP1R ag: GLP-1 receptor (human) agonism. HEK293 GLP-1R CRE-luciferase, luminescence, 4-6 h; cells express a hypersensitive GLP-1R form. Potency, µM (top dose mostly 45.6 µM), hits mostly activators. actives 0.007% (n = 380,000)
Target sequence (P43220 whole entry, looked up): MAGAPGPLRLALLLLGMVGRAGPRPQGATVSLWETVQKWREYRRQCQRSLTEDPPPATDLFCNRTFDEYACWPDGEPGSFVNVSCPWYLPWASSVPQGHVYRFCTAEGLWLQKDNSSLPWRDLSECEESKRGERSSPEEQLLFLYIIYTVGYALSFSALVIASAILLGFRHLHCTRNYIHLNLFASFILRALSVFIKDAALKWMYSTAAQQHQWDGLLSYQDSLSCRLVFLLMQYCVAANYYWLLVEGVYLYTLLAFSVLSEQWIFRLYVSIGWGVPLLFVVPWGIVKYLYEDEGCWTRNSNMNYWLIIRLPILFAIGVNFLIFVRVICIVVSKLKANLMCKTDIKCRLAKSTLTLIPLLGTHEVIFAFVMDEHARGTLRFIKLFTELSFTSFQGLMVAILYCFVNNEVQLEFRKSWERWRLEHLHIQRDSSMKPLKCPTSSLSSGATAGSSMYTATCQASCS
ClpP mod: qHTS Assay for Activators of ClpP. actives 1.9% (n = 340,000). Potency, µM (top dose mostly 57.5 µM). purified B. subtilis ClpP, FRET peptide cleavage, 20 min. AID 651965, 2013; active = well fitted falling curve with a large enough effect; inconclusive = small, poorly fitted or top-dose-only effect; inactive = no such curve, though single readings can be large or run the other way; also: the source files actives as falling curves though it sought activators and does not explain the sign; nearly all actives have a fitted effect of over 65% in size
Target sequence (P80244 whole entry, looked up): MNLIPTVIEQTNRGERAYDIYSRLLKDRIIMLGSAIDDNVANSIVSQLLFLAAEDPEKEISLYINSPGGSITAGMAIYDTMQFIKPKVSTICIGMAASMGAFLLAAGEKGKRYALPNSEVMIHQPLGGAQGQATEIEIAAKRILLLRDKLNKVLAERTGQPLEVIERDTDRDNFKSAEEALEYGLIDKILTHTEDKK
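ClpP 10 microg/mL final, pH 8 Tris/KCl buffer with BSA, glycerol, Tween-20; compound pinned in; FRET-FV substrate; RT 20 min; Ex320/Em430; ΔFRET vs ADEP 5.8 microM, DMSO, no enzyme.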
GLP1R inv ag: inverse agonists of human GLP-1 receptor; P43220; HEK293 GLP-1R CRE-luciferase, luminescence, 24 h; GLP-1R form is constitutively active; Potency, µM (series often up to 38.3 µM), actives largely listed as inhibitors; actives 1.6% (n = 410,000); AID 624417; also: nearly all actives have a fitted effect of over 55% in size
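Cells are plated, allowed 12 hours at 37 deg C, then treated with compounds for 24 hr before luciferase detection reagent is added and luminescence is read after 12 min at room temperature. The HEK293 line carries constitutively active GLP-1R with a cAMP-responsive reporter.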
HEK293 tox: cytotoxicity in counter-screen for GLP-1R inverse agonists; Potency, µM (doses to about 38.3 µM), usual class: inhibitors; AID 624418; actives 0.13% (n = 410,000); HEK293 cAMP-luciferase reporter cells, luminescence, 24 h;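 also: loss of luciferase light is scored as toxicity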
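Seeding density was 200 cells/uL; after overnight-length (12 h) culture, 23 nL compounds went on for 24 h at 37 °C. Readout used a luciferase detection reagent, luminescence taken after 12 min at room temperature.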
Numbers stand for hits; 0 = inactive; ? = inconclusive; - = not tested or not shown. In the library only some 3.2% were active in any assay of this set; here they are far more common. Unless noted, calls follow the shape of the dose curve; as a rule, active = well fitted curve in the direction sought with a large enough effect; inconclusive = small, poorly fitted or top-dose-only effect, or another doubt; inactive = no such curve, though single readings can be large; an effect the other way counts as inactive or inconclusive.

SMILES	GLP1R ag	ClpP mod	GLP1R inv ag	HEK293 tox
O=C1OC(c2cc(I)c(O)c(I)c2)(c2cc(I)c(O)c(I)c2)c2ccccc21	0	-	-	-
CCc1ccccc1Nc1ccc(C(=O)O)cc1N	0	28µM	0	0
Cn1cnc([N+](=O)[O-])c1Sc1nc(N)nc2c1ncn2Cc1ccccc1	0	31.6µM	0	0
COc1ccc(NC(=O)c2sc3nc(N4CCOCC4)c4c(c3c2N)CCCC4)cc1	0	0	0	0
COc1cc(OC)cc(C(=O)NCCc2csc(-c3ccc(C(F)(F)F)cc3)n2)c1	-	31.6µM	10µM	0
NC(=O)[C@@H]1CC2(CC(c3cccc(NC(=O)COc4ccc(Cl)cc4)c3)=NO2)CN1C(=O)COc1ccc(Cl)cc1 (stereo partly drawn)	0	0	11.2µM	0
O=C(C1CCC1)N1CCN(c2ccc(C(F)(F)F)cc2[N+](=O)[O-])CC1	0	0	0	0
CC1=C(C(=O)OC2CCCCC2)C(c2ccco2)C2=C(CC(C)(C)CC2=O)N1 (stereo not drawn)	0	32µM	8.9µM	0
C#CCn1c(=NC(=O)CSC(C)=O)sc2cc(F)ccc21	0	0	3.5µM	?
O=c1[nH]nc(Sc2ncnc3sccc23)n1CCc1ccccc1	0	0	5.6µM	?
CCOC(=O)c1c(Nc2ccc(C)cc2)nnc(-c2ccccc2)c1-c1ccccc1	0	0	11µM	0
O=C(O)c1cc2cccc([N+](=O)[O-])c2[nH]1	-	0	-	-
N=c1c(C(=O)NCc2ccc(F)cc2)cc2c(=O)n3ccccc3nc2n1CCCN1CCOCC1	0	?	0	0
Cc1ccc(CC(=O)N(Cc2nc(-c3ccc(C)cc3)no2)C(C)C)cc1	0	0	?	0
Cc1c(C(=O)NCCN(C)C)oc2c1-c1nn(Cc3ccccc3Cl)cc1CC2	-	?	0	0
COc1ccc2c(c1)c(=O)c(C(=O)c1ccc(F)cc1)cn2CC(=O)Nc1ccc2c(c1)OCO2	0	0	0	0
O=C(/C=C/c1ccc(OCCCF)cc1)N1CCN(Cc2ccccc2)CC1	0	-	10µM	0
Cc1ccc(NC(=O)C2CCCN(S(=O)(=O)c3ccc4[nH]c(=O)ccc4c3)C2)cc1Cl (stereo not drawn)	-	0	0	0
CC(=O)c1cccc(CN2CCC(C(=O)Nc3cccc(-c4ccn[nH]4)c3)CC2)c1	0	0	?	0
OC(c1cccc(OCc2ccccc2)c1)c1nnc(-c2ccccc2)o1 (stereo not drawn)	0	0	10µM	0
Cc1ccc(C2NC(=O)c3c(sc4c3CCN(C)C4)N2)s1 (stereo not drawn)	0	25.1µM	0	0
CCOc1ccc2nc(NC(=O)CSc3ccc(Cl)cc3)sc2c1	0	0	?	0
Cc1ccc(OCC(=O)N(Cc2ccco2)Cc2ccc(C)o2)cc1	-	0	?	0
COc1ccc(-c2nc3ccncc3[nH]2)cc1OC	0	28.2µM	0	0
COc1cc(/C=N/Nc2ccccc2C(F)(F)F)ccc1O	0	0	?	0
SMILES	GLP1R ag	ClpP mod	GLP1R inv ag	HEK293 tox
O=C(c1cc(-c2cccs2)nc2ccccc12)N1CCN(S(=O)(=O)c2ccccc2)CC1	0	25.1µM	0	0
CC(=O)c1ccc(N2CCN(C(=O)CCS(=O)(=O)c3ccc4c(c3)oc(=O)n4C)CC2)cc1	-	0	0	0
CCOc1ccc(-c2cc(C(=O)NC(C)c3ccccc3)c3ccccc3n2)cc1 (stereo not drawn)	-	0	0	0
CCN(Cc1ccc(OC)c(F)c1)C(=O)C1CCCO1 (stereo not drawn)	0	-	0	0
C1=C(CCNc2ncnc3c2[nH]c2ccccc23)CCCC1	0	?	4.47µM	0
O=C(Nc1ccccc1)c1ccc(-c2ccc(Br)cc2)o1	0	0	?	0
CCOc1ccc(NC(=O)c2cnn(-c3ccc(C)c(Cl)c3)c2C2CCNCC2)cc1	0	0	8.91µM	?
Cc1nc2scc(C)n2c(=O)c1S(=O)(=O)NCCc1ccc(Cl)cc1	0	-	0	0
COc1ccc2c(c1OC)C(=O)OC2Nc1nc(-c2ccc(-c3ccccc3)cc2)cs1 (stereo not drawn)	0	16µM	0	0
Cc1cccc(NC(=S)NNc2cccc(Cl)c2)c1	0	-	10µM	0
CCCc1nc(N2CCCC2)c(C#N)c2c1CCCC2	0	32µM	0	0
N#CC1=C(N)Oc2cc3ccccc3cc2C1c1cccnc1 (stereo not drawn)	0	0	?	?
c1ccc(Nc2nc(N3CCCCC3)nc(N3CCCCC3)n2)cc1	0	0	10µM	0
O=C(OCc1ccccc1)c1cccc(-c2nnc(-c3ccccc3)o2)c1	0	35µM	0	0
CNc1c(Cl)cc(C=O)cc1Cl	-	0	-	-
COc1cc(CNCCc2c[nH]c3ccccc23)ccc1OCc1ccccc1F	0	0	7.9µM	0
COc1ccc2c(c1)c(=O)oc1cc(OCC(=O)N3CCc4ccccc4C3)ccc12	0	4.47µM	0	0
CCOC(=O)CSc1nc2sc3c(c2c(=O)n1CC)CCCC3	-	0	0	0
Cc1ccc(C)c(N2CCN(C(=O)c3ccc4c(c3)N(Cc3ccc(F)cc3)C(=O)c3ccccc3S4=O)CC2)c1 (stereo not drawn)	0	0	0	0
Cc1cccc(N2CCN(C(=O)c3noc4c3CCCCC4)CC2)c1C	-	0	0	0
COc1ccc(/C=C(/C(=O)NCc2ccccc2)c2ccccc2)cc1	0	0	25.1µM	0
Cc1ccc(OCCn2cc(C(=O)c3ccco3)c3ccccc32)cc1C	-	?	10µM	0
CC(C)(C)C(=O)Oc1ccc(S(=O)(=O)Nc2ccccc2C(=O)NCC(=O)O)cc1	0	-	-	-
Cc1ccc(OCC(=O)Nc2ccc(OCc3cc(=O)n4ccsc4n3)cc2)cc1C	0	0	0	0
Cc1ccc(-n2ncc(C(=O)Nc3ccc(Cl)cc3)c2C2CCNCC2)cc1C	0	-	0	?
SMILES	GLP1R ag	ClpP mod	GLP1R inv ag	HEK293 tox
Nc1nc2c(nc(N3CCOCC3)n2COCCO)c(=O)[nH]1	-	0	-	-
Cc1cc(C(=O)CN2C(=O)c3ccccc3S2(=O)=O)c(C)n1-c1ccccc1	0	0	1.4µM	0
CC(C)CCNC(=O)C(c1ccco1)N(Cc1ccc(F)cc1)C(=O)c1snc(C(N)=O)c1N (stereo not drawn)	0	0	3.5µM	0
CCOc1nc(-c2ccccc2)ccc1-c1noc(-c2ccco2)n1	0	35.5µM	?	0
CCCn1c(=N)n(CC(=O)c2ccc(Cl)cc2)c2ccccc21	0	-	7.94µM	0
CCN(CC)CCCN(Cc1cc2cc3c(cc2[nH]c1=O)OCO3)C(=S)Nc1ccccc1	0	-	?	0
COc1ccc(-c2cc(=O)oc3c4c(ccc23)OCN(Cc2ccccc2)C4)cc1	-	0	0	0
COc1ccccc1CNC(=O)CCn1c(=O)c2ccccc2n(CC(=O)Nc2ccc(C)cc2Cl)c1=O	0	0	0	0
CCC(C)OC(=O)/C(C#N)=C\c1ccc(-c2ccccc2Cl)o1 (stereo not drawn)	-	0	0	0
Cc1ccc(-c2nn3c(-c4ccccc4C)nnc3c3ccccc23)cc1	-	0	0	0
Cc1ccc(-n2nc(CO)c(C(=O)NCc3ccccn3)n2)cc1C	-	0	0	0
